Measurements as given in PubChem BioAssay (NCATS).
A number with no mark means an inactive call. How the calls were made is not given here.

What follows are molecules tested on HIV-1 nucleocapsid protein NCp7 (binding to TG oligonucleotide) (assay: HIV Nucleocapsid (AID 346;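 further: potency is for inhibitors that block NC binding and lower polarization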)). Conditions: HIV-1 NC / fluorescein-TGTGTGTG probe, fluorescence polarization.
Method in brief: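 HIV-1 NC (100 nM) binding to fluorescein-labelled ssDNA TG4xF (10 nM) in Hepes pH 7.5, 250mM NaCl, 1uM ZnCl2, TCEP and 2-mercaptoethanol; compounds pin-transferred, 1 hr room temperature, fluorescence polarization read on CCD imager.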
Potency means the concentration at half of the fitted maximal effect.

| SMILES | Potency |
| --- | --- |
| Cc1cccc(CNc2nc(-c3ccccc3CN(C)C)nc3ccccc23)c1 | > 20 µM |
| COC(=O)N1CCC2(CCCN(c3ccc(-c4ccccc4)cc3)C2)CC1 | > 20 µM |
| COc1cccc(Cn2c(=O)c(C)nc3cnc(OCc4ccccc4)nc32)c1 | > 20 µM |
| CC(=O)NCCNc1nc(-c2cccc(C#N)c2)nc2ccccc12 | > 20 µM |
| O=C(c1ccco1)N1CCC2(CCN(Cc3cc(C(F)(F)F)cc(C(F)(F)F)c3)CC2)CC1 | > 20 µM |
| O=c1c(-c2ccccc2)nc2cncnc2n1C1CC1 | > 20 µM |
| O=C(c1ccco1)N1CCC2(CC1)CN(c1cccc(-c3ccccc3)c1)C2 | > 20 µM |
| Cc1cnc(CNc2nc(-c3c(C)noc3C)nc3ccccc23)cn1 | > 20 µM |
| O=C(c1cc(C(F)(F)F)cc(C(F)(F)F)c1)N1CCC[C@@]2(CCN(c3ccncc3)C2)C1 | > 20 µM |
| O=C(c1csnn1)N1CCC2(CC1)CCN(c1cccc(-c3ccccc3)c1)CC2 | > 20 µM |
| COc1cccc(-c2cncnc2NCCN2CCOCC2)c1 | > 20 µM |
| COc1ncc2nc(C)c(=O)n(C)c2n1 | > 20 µM |
| O=c1c(-c2ccccc2)nc2cnc(Oc3ccccc3)nc2n1C[C@H]1CCCO1 | > 20 µM |
| CN(C)c1ncc2nc(-c3cc(F)cc(F)c3)c(=O)n(CCC#N)c2n1 | > 20 µM |
| O=C(c1ccco1)N1CCC2(CCCN(c3cccc(-c4ccccc4)c3)C2)CC1 | > 20 µM |
| N#CCCn1c(=O)c(-c2cccc(C#N)c2)nc2cnc(N3CCOCC3)nc21 | > 20 µM |
| COc1ncc2ncc(=O)n(Cc3ccc(F)cc3)c2n1 | > 20 µM |
| COc1ncc2nc(-c3ccc(F)cc3)c(=O)n(Cc3cccs3)c2n1 | > 20 µM |
| CNc1nc(-c2ccccc2CN(C)C)nc2ccccc12 | > 20 µM |
| COc1ccc2[nH]cc(CCNc3ncncc3-c3ccccc3C)c2c1 | > 20 µM |

| SMILES | Potency |
| --- | --- |
| Cc1noc(C)c1-c1nccc(N2CCNCC2)n1 | > 20 µM |
| NC(=O)c1ccccc1-c1nc(-n2ccnc2)c2ccccc2n1 | > 20 µM |
| COc1ccc(-c2nc3cnc(N4CCN(C)CC4)nc3n(CCC#N)c2=O)cc1 | > 20 µM |
| CC(C)NC(=O)N1CCCC2(CCN(C(=O)c3cccn3C)CC2)C1 | > 20 µM |
| Cc1noc(C)c1C(=O)N1CCC[C@@]2(CCN(c3ncccn3)C2)C1 | > 20 µM |
| CN(C)c1nc(-c2cccc(C#N)c2)nc2ccccc12 | > 20 µM |
| O=C(c1cc(C(F)(F)F)cc(C(F)(F)F)c1)N1CCC2(CCN(Cc3nccs3)CC2)CC1 | > 20 µM |
| O=C(c1ccncc1)N1CCC2(CC1)CCN(c1cccc(-c3ccccc3)c1)CC2 | > 20 µM |
| CN(Cc1ccco1)c1nc(-c2cccc(C#N)c2)nc2ccccc12 | > 20 µM |
| N#Cc1ccc(CN2CC3(CCN(C(=O)c4cnccn4)CC3)C2)cc1 | > 20 µM |
| COc1ccc(-c2nc3cnc(N(C)C)nc3n(C)c2=O)cc1 | > 4 µM |
| O=C(c1cc(C(F)(F)F)cc(C(F)(F)F)c1)N1CCC2(CC1)CN(Cc1ccccc1)C2 | > 20 µM |
| Cc1cccc(CNc2ccnc(-c3ccoc3)n2)c1 | > 20 µM |
| CS(=O)(=O)N1CCC2(CCCN(c3ccncc3)C2)CC1 | > 20 µM |
| CN1CCN(c2ncnc3ccc(-c4cccc(C#N)c4)cc23)CC1 | > 20 µM |
| COc1cccc(-c2nccc(NCc3ccccc3)n2)c1 | > 20 µM |
| COc1ccc2[nH]cc(CCNc3ccnc(-c4ccc(C(=O)N(C)C)cc4)n3)c2c1 | > 20 µM |
| COc1ccc2[nH]cc(CCNc3ccnc(-c4ccoc4)n3)c2c1 | > 20 µM |
| CN1CCN(c2ncc3nc(-c4cccc(C#N)c4)c(=O)n(C)c3n2)CC1 | > 20 µM |
| COCCn1c(=O)c(CCc2ccccc2)nc2cnc(N(C)C)nc21 | > 20 µM |
